Data published in PubChem BioAssay AID1445 (SRMLSC, 2008).
Screen size: about 220,000 compounds; about 910 (0.41%) were called active. The sample as a whole holds a higher share of actives than the screen did. Results with a measured potency or affinity are listed apart. A number with no mark means an inactive call.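 Rule for the calls: active = primary inhibition above the hit cutoff, then over 50% inhibition at one or more dose response concentrations (cut at about 23% in these data, passing the limit was not always enough); inconclusive = conflicting primary data, or primary hits not chosen for dose response; inactive = low primary inhibition, or under 50% at every dose.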

Molecular target: Aminopeptidase N (Plasmodium falciparum (isolate 3D7)) (UniProt O96935)
Assay: P. falciparum M1AAP inhibitors, biochemical, fluorogenic H-Leu-NHMec substrate, 1536-well (AID 1445);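 note: plate controls were DMSO full reaction for no effect and no enzyme background for full effect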
Conditions: recombinant M1AAP, H-Leu-NHMec fluorogenic kinetic assay; at 30 µM, active compounds read high unless noted

Chain of Aminopeptidase N (Plasmodium falciparum (isolate 3D7)) (O96935 whole entry, looked up): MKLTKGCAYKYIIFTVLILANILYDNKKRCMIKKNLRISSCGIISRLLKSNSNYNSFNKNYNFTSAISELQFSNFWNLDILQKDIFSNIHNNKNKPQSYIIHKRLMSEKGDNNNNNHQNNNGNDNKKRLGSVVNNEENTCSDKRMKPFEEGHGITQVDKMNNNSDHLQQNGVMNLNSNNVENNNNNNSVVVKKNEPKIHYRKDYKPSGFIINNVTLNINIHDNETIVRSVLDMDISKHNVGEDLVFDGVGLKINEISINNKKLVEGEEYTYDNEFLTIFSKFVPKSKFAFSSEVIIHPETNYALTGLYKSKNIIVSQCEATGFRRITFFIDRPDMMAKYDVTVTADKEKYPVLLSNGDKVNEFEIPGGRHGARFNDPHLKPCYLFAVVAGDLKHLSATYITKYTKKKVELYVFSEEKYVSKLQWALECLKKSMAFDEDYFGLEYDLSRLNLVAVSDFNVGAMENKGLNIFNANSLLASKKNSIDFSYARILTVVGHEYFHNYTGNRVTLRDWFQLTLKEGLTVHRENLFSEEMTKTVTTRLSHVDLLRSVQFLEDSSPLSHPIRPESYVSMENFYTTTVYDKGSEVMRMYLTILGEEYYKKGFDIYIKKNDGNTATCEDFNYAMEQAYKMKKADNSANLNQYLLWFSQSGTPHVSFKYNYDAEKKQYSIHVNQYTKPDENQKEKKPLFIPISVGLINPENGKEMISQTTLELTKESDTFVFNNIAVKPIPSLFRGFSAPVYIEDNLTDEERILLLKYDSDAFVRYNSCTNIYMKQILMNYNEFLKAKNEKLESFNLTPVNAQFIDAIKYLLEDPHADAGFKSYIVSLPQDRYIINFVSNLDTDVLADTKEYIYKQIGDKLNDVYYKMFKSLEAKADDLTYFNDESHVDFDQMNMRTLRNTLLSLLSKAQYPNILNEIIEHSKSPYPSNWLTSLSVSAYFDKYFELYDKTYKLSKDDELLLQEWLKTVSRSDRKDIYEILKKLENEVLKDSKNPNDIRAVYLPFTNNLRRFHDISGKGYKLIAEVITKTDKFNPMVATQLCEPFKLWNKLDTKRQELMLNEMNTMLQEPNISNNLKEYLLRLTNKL

Row | SMILES | inhibition
1 | CC(=O)N1CCN(c2ccc([N+](=O)[O-])cc2)CC1 | 3.7%
2 | C=C1c2ccccc2NC(=O)N1c1ccc(C)cc1 | -1.9%
3 | O=C(CCC(=O)N(CC(=O)NC1CCCC1)Cc1ccc2c(c1)OCO2)Nc1ccccn1 | 26.2% (active)
4 | COc1ccc(C2=C/C(=C\c3ccc(OC(C)=O)cc3)C(=O)O2)cc1 | -2.13%
5 | Cc1cc(NS(=O)(=O)c2ccc(NC(=O)C(C)N3C(=O)c4ccccc4C3=O)cc2)nc(C)n1 (stereo not drawn) | 2.55%
6 | CCN(CC)NC(=S)Nc1ccccc1 | -2.71%
7 | O=C(NCCOc1ccccc1F)c1cc(F)c(F)cc1Cl | 3.2%
8 | COc1ccc(NC(=O)Nc2ccccc2)cc1S(=O)(=O)N1CCCCC1 | -0.57%
9 | O=C(CCN1CCOCC1)Nc1cccc(Br)c1 | -4.3%
10 | O=C(NCCc1ccccc1)c1ccncc1 | -0.47%
11 | Cc1cc(C)nc(NS(=O)(=O)c2cccs2)c1 | -0.13%
12 | O=C(O)CCc1ccc(-c2ccccc2)n1NC(=O)c1sc2ccccc2c1Cl | 24.7% (active)
13 | COc1ccc(S(=O)(=O)n2nc(OC(=O)c3cccs3)cc2NC(=O)c2cccs2)cc1 | 3.59%
14 | N#C/C(=C\c1ccc(-c2cccc(Cl)c2)o1)C(=O)Nc1cccc2cccnc12 | -0.58%
15 | CCc1ccc(NC(=O)COc2ccc(/C=C(/C#N)c3nc4ccccc4[nH]3)cc2OC)cc1 | 11%
16 | COC(=O)[C@H](C)NC(=O)NC(C)CCc1ccccc1 (stereo partly drawn) | 13.4%
17 | COc1cccc(Cn2nnc(C(=O)Nc3cc(C)ccc3OC)c2N)c1 | 7.36%
18 | CCc1cccc(CC)c1NC(=O)COC(=O)c1ccc(F)c(S(=O)(=O)N(CC)CC)c1 | 3.7%
19 | O=C(c1cnc2n(c1=O)CCS2)N(c1ccccc1)C1CCCCC1 | 3.16%
20 | CCC(=O)c1c(NC(C)C)cc(C)oc1=O | 2.35%
21 | Cn1c(Sc2ccccc2Cl)c(C=O)c2ccccc21 | 3.59%
22 | O=C(Nc1scc(-c2ccccc2)c1C(=O)O)c1ccco1 | 13.6%
23 | O=[N+]([O-])c1ccc(Cl)c(-c2ccc(/C=N/c3c(-c4ccco4)nc4ccccn34)o2)c1 | 6.65%
24 | Cc1ccc(Nc2cc(-n3nc(C)cc3C)ncn2)cc1 | 26.7% (active)

Row | SMILES | inhibition
25 | CCOc1ccccc1-n1c(SCC(=O)N(C(C)C)C(C)C)nnc1-c1cccnc1 | 5.81%
26 | COc1ccc2nc(SCC(=O)N3CCCCC3)c(C#N)cc2c1 | 19.1%
27 | CC1=CN2C(=N)/C(=C/c3ccc(C)o3)C(=O)N=C2S1 | 20.6%
28 | COc1cc(OC)cc(C2C(C#N)=C(N)Oc3n[nH]c(-c4cccnc4)c32)c1 (stereo not drawn) | 14.9%
29 | COc1ccc([N+](=O)[O-])cc1N(CC(O)CN1CCCCC1)S(=O)(=O)c1ccc(C)cc1 (stereo not drawn) | 8.41%
30 | CC(=O)Nc1ccc2nc(-c3ccncc3)[nH]c2c1 | 10.3%
31 | COc1ccc(-c2cc(=Nc3c(C)n(C)n(-c4ccccc4)c3=O)c3ccccc3o2)cc1 | 10.6%
32 | Cc1ccc(C(=O)c2coc3ccc(O)c(Cl)c23)cc1 | 2.57%
33 | COc1cc2c(cc1NC(=O)c1cc(-c3ccncc3)nc3ccc(C)cc13)oc1ccccc12 | 0.05%
34 | Cc1ccccc1Cn1ccc(NC(=O)c2onc(C)c2Cl)n1 | 2.73%
35 | CC(C)(C)c1ccc(C(=O)/C=C2\NC(=O)CS2)cc1 | 7.72%
36 | COc1ccc(S(=O)(=O)N2CCN(C)CC2)cc1Br | -2.63%
37 | O=C(Nc1cccc(S(=O)(=O)N2CCCCC2)c1)c1ccccc1NS(=O)(=O)c1ccc(F)cc1 | 11.5%
38 | CC(C)N(Cc1nc(-c2ccccc2)no1)C(=O)C(Cl)(Cl)Cl | 1.11%
39 | CCO[C@@H]1OC(C(=O)N2CCOCC2)=C[C@H](c2ccc(C(F)(F)F)cc2)[C@H]1CCCO | 2.16%
40 | CC(C)Oc1cccc(C(=O)C2CCCN(Cc3cnn(C(C)C)c3)C2)c1 (stereo not drawn) | 3.98%
41 | CCc1n[nH]c(=S)n1/N=C/c1ccccc1OCc1ccc(Cl)cc1 | 3.79%
42 | Cc1oc2c(cc(NS(=O)(=O)c3cccs3)c3ccccc32)c1C(=O)OC(C)C | 3.76%
43 | CCc1nnc(NC(=O)CSc2nnc(CNc3cccc(C)c3)n2-c2ccccc2)s1 | 0.64%
44 | Cc1ccc(NC(=O)Nc2ccc(F)cc2F)c(OC(F)F)c1 | -3.74%
45 | CCc1cc(=O)oc2c(C)c(O)c(CN(C)C)cc12 | 9.74%
46 | Cc1cccc(S(=O)(=O)NNC(=O)c2cc(-c3ccc(F)cc3)nc3ccccc23)c1 | 15.2%
47 | O=S(=O)(Nc1nc2ccccc2nc1Cl)c1ccc2c(c1)OCCO2 | 15.8%
48 | COc1ccc(OC)c(NC(=S)NCc2cccnc2)c1 | 4.71%
